# Test results published in the supplement of paper PMC6555819.
# How the values were obtained:
# Assay in all cases: PBM binding z-score (relative to random genomic background probes); higher = stronger binding; sequences stand for … in GC…GCGATTGACAGCGTAGAATGAAGG
# [1] = tested on: FXR:RXRa (NR concentration 270 nM, RXRa partner concentration 90 nM)
# How it was run: (§1)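 Binding buffer was PBS pH 7.4 with 2% milk, 0.02% Triton X-100, 1 mM DTT, 0.2 mg/mL BSA and 0.4 mg/ml salmon testes DNA. In it, ligand-free nuclear receptor dimers were incubated 1 h on custom Agilent 4×180K protein-binding microarrays carrying double-stranded probes. Antibodies against each partner (one per run) detected binding, and z-scores were calculated against random background probes after regression normalization of scanned fluorescence.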
# [2] = tested on: LXRa:RXRa (NR concentration 270 nM, RXRa partner concentration 90 nM)
# How it was run: as §1
# [3] = tested on: LXRa homodimer (NR concentration 270 nM)
# How it was run: as §1
# [4] = tested on: LXRb:RXRa (NR concentration 270 nM, RXRa partner concentration 90 nM)
# How it was run: as §1
# [5] = tested on: LXRb homodimer (NR concentration 270 nM)
# How it was run: as §1
# [6] = tested on: PPARa:RXRa (NR concentration 270 nM, RXRa partner concentration 90 nM)
# How it was run: as §1
# [7] = tested on: PPARg:RXRa (NR concentration 180 nM, RXRa partner concentration 90 nM)
# How it was run: as §1
# [8] = tested on: PPARg:RXRa 270nM:90nM, anti-RXR (NR concentration 270 nM, RXRa partner concentration 90 nM)
# How it was run: as §1
# [9] = tested on: PPARg:RXRa 30nM:10nM, anti-RXR (NR concentration 30 nM, RXRa partner concentration 10 nM)
# How it was run: as §1
# [10] = tested on: PPARg:RXRa 90nM:30nM, anti-RXR (NR concentration 90 nM, RXRa partner concentration 30 nM)
# How it was run: as §1
# [11] = tested on: PPARg:RXRa DBDmut IVT, anti-RXR (DBD mutation: RXRa K156A/R161A, NR concentration 270 nM, RXRa partner concentration 90 nM)
# How it was run: as §1
# [12] = tested on: PPARg:RXRa IVT, anti-PPARg (NR concentration 270 nM, RXRa partner concentration 90 nM)
# How it was run: as §1
# [13] = tested on: PPARg DBDmut:RXRa IVT, anti-PPARg (DBD mutation: PPARg1 K132A/R137A, NR concentration 270 nM, RXRa partner concentration 90 nM)
# How it was run: as §1
# [14] = tested on: PPARg DBDmut IVT, anti-PPARg (DBD mutation: PPARg1 K132A/R137A, NR concentration 270 nM)
# How it was run: as §1
# [15] = tested on: PPARg homodimer (NR concentration 180 nM)
# How it was run: as §1
# [16] = tested on: PXR:RXRa (NR concentration 270 nM, RXRa partner concentration 90 nM)
# How it was run: as §1
# [17] = tested on: PXR homodimer (NR concentration 270 nM)
# How it was run: as §1
# [18] = tested on: RARa:RXR (NR concentration 270 nM, RXRa partner concentration 90 nM)
# How it was run: as §1
# [19] = tested on: RARa homodimer (NR concentration 270 nM)
# How it was run: as §1
# [20] = tested on: RARb:RXRa (NR concentration 270 nM, RXRa partner concentration 90 nM)
# How it was run: as §1
Sequence,PBM binding z-score [1],PBM binding z-score [2],PBM binding z-score [3],PBM binding z-score [4],PBM binding z-score [5],PBM binding z-score [6],PBM binding z-score [7],PBM binding z-score [8],PBM binding z-score [9],PBM binding z-score [10],PBM binding z-score [11],PBM binding z-score [12],PBM binding z-score [13],PBM binding z-score [14],PBM binding z-score [15],PBM binding z-score [16],PBM binding z-score [17],PBM binding z-score [18],PBM binding z-score [19],PBM binding z-score [20]
CAAACTAGGTCACCGGAAGGTAAAAGTCCGCATG,4.56,3.72,0.573,2.66,0.507,5.39,9.08,7.23,5.39,7.11,8.41,8.97,5.23,6.11,4.02,2.47,0.103,3.44,0.872,4.32
AATACAGGGTCACTAGGACAGAGTAGGTACGAAT,6.09,5.02,1.08,3.97,1.27,5.77,8.06,6.39,3.02,5.18,3.86,5.7,2.64,3.05,2.54,3.17,0.566,4.21,1.62,4.27
CAAACTAGGTCCCGAAAGGTCAAAGTCGAATGAC,5.02,5.71,5.76,5.44,1.82,5.54,4.62,5.24,2.11,4.36,4.2,4.78,0.419,0.865,3.35,5.58,1.52,6.01,1.91,4.74
CCTATTAGTTGACCACAAGGGCAACCGAAGCTCG,0.713,0.65,0.493,0.591,0.786,0.698,0.53,0.203,0.1,0.256,0.687,0.913,0.619,0.658,1.46,0.841,1,0.762,1.46,1.49
ACAGACAGGTGATGAAGGTAGCTCAGGCTATCAT,-0.0912,-0.299,-0.372,-0.485,-0.548,-0.377,0.539,-0.247,-0.307,0.0803,0.00476,-0.161,-0.42,-0.376,-1.11,-0.38,0.0281,-0.246,0.11,0.0595
TCTATTAGTTGATCAGGGCAACCGAAACAGCGGA,0.646,0.456,0.302,0.505,0.641,0.282,0.218,2.02,3.78,2.67,2.16,0.972,0.672,0.797,0.546,0.5,0.292,0.362,0.492,0.954
CATACAGGGTCAGCTAGGCCAGAGTTGGGACGGC,4.25,2.86,-0.145,2.06,0.341,4.17,3.24,2.97,0.45,1.6,1.33,2.34,0.63,0.195,0.968,1.85,-0.0328,2.78,0.28,4.17
CTCGAAAGGTCGGTTGAGGTGCGTATACGGATAA,2.39,1.39,-0.235,1.24,-0.239,2.3,0.2,0.942,0.258,0.457,-0.22,0.354,-0.47,-0.617,0.786,1.84,0.0676,1.44,-0.0377,2.92
GGAACGAGGGCAAGTTGATAGCGGAGTTTGATGG,0.772,0.00493,-0.352,0.246,-0.525,1.7,0.963,1.16,0.00794,0.229,3.78,2.64,-0.0734,-0.677,0.26,0.392,0.189,0.406,-0.36,2.53
GGAACGAGGGGAAGTTGATAGCAGAGTTTGATGG,0.0996,-0.26,-0.307,-0.0221,-0.185,0.0181,0.515,0.29,-0.0775,0.258,1.12,0.62,0.337,0.547,0.593,0.111,0.308,-0.228,0.391,0.243
GGTGCTAGGTCAACTGATGGTCAGCTAAAGCTCG,4.46,3.2,0.481,2.17,0.109,3.84,3.55,3.81,0.998,2.53,4.51,4.91,-0.202,-0.913,3.45,1.84,0.142,3.25,0.466,4.43
CTACCAAGGTGAACAAGTTCGTTGATTACTATTC,0.442,0.532,0.164,0.939,-0.333,1.49,0.367,0.665,-0.0232,0.145,2.33,2.42,0.0227,0.729,0.895,2.81,4.46,0.986,0.313,1.55
TCTTGTAGATCAACAGGCGGTTAAGAAAGATCGA,0.118,0.174,-0.388,0.205,-0.307,0.615,-0.161,1.12,2.44,1.81,1.91,0.45,0.508,0.822,-0.291,0.038,-0.259,0.363,-0.0268,-0.0147
CGTCCAAGGACAGCAGGTCAGTGAAAGCGACGTG,0.0413,-0.0225,-0.497,-0.229,-1.12,0.599,0.186,-0.344,-0.721,-0.226,0.0757,0.113,-1.43,-0.869,-0.0601,0.288,-0.263,0.676,-0.162,2.37
ATATGTACGTTACATCCGGGTCATTCAGGCTATG,1.77,1.94,1.06,2.44,0.756,2.53,1.39,1.41,0.502,1.35,1.16,1.97,2.06,2.28,1.34,3.1,3.05,3.04,0.866,1.56
